Sampled rows, rich in hits. Any-hit rate of the full collection: about 3.1%.
PAX8 inh HTS = PAX8 transcriptional activity inhibition; RMG-I TPO-luciferase reporter, SteadyGlo, 24 h; inhibition, % at 12.6 µM; 360,000 tested, 1.2% active;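 active = mean replicate inhibition at least 60% with every replicate also reaching 60%; inconclusive = only one of the two criteria is met; inactive = mean below 60% and not all replicates reaching 60%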;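 note: luciferase light reporting Pax8 driven TPO promoter activity; plate controls were median of neutral control wells for no effect and mitoxantrone controls for full effect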
GSIS activator = GLuc luminescence reporter in INS-1E cells, primary screen for activators of glucose-dependent secretion of insulin | 370,000 tested, 0.61% active | activation, % at 16.6 µM | AID 743287 | INS-1E GLuc reporter insulin secretion, 2-3 h;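 active = lowest replicate activation of at least 40%, so every replicate reaches that level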;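 note: 0% = median of neutral control wells and 100% = median of IBMX positive control wells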
EWS-Fli inh = EWS/Fli transcriptional activity inhibition | A673 NR0B1-luciferase reporter, viability-normalised | inhibition, % at 12.6 µM | 350,000 tested, 0.67% active;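 active = mean inhibition of at least 50% after viability correction, with every replicate also passing that limit; inconclusive = mean reaches 50% but only one of two replicates passes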;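 note: firefly luciferase signal divided by Alamar Blue viability fluorescence both relative to DMSO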
Env fusion inh = blocks HIV Env-driven cell-cell fusion | HeLa-JRFL Env/CEM21 cell fusion, luciferase | inhibition, % at 12.3 µM | 360,000 tested, 1.1% active | AID 651610;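 active = mean replicate inhibition score of at least 50 and every replicate individually at or above 50; inconclusive = only one of the two criteria met; inactive = mean below 50 and not all replicates reaching 50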;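 note: 0% = plate neutral controls and 100% = maraviroc near 300 nM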
Statin myotox sup = suppressors of simvastatin-induced myotoxicity in C2C12 myotubes | ATP luminescence, 48 h; scaled: DMSO 0, geranylgeraniol control 100 | rescue of ATP level, % at 7.49 µM | 330,000 tested, 0.78% active | AID 602340;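 active = mean ATP rescue above about 67%, or every replicate alone reaching that limit, limit read from the data, passing the limit was not always enough; inconclusive = no clear call, values can overlap the other calls; inactive = mean under the limit and some replicate under it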;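 note: myotubes were challenged with 10 µM simvastatin during compound exposure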
miR-122 sensor = blocks miR-122 activity in Huh7 sensor cells; 340,000 tested, 0.3% active; activation (reporter increase), % at 12.5 µM; Huh7 miR-122 Renilla luciferase sensor, 48 h; neutral wells = 0, positive control = 100; AID 602342;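 active = mean replicate activation score at least 90 and every replicate individually at or above 90; inconclusive = only one of the two criteria met; inactive = neither criterion met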;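 note: higher luciferase means less miR-122 activity so hits act as miR-122 inhibitors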
An asterisk follows results filed as active; ? = inconclusive; / = no result shown; [ ] = dose if it differs, or a comment.

SMILES	PAX8 inh HTS	GSIS activator	EWS-Fli inh	Env fusion inh	Statin myotox sup	miR-122 sensor
Cc1ccc(C(=O)N(C)CC(=O)Nc2ccc(Cl)c(C(F)(F)F)c2)cc1S(=O)(=O)N1CCCCC1	24	-15	48	/	-11	4
Cc1ccc(S(=O)(=O)Nc2ccc3c(c2)C(=O)N([C@H](C)CO)C[C@@H](C)[C@H](CN(C)S(=O)(=O)c2ccccc2)OCCCC[C@H](C)O3)cc1	80*	-20	3	-11[16.7 µM]	/	-2[16.7 µM]
CCOC(=O)[C@@H]1[C@H]2COc3cc(OC)ccc3[C@H]2N2C(=O)N(c3cccc(F)c3)C(=O)[C@@]12C	6	-7	-11	95*	30	0
C[C@@H]1CN([C@H](C)CO)C(=O)c2cc(C#Cc3ccccn3)cnc2O[C@@H]1CN(C)Cc1ccncc1	/	1	-3	-16[16.7 µM]	-13	-7[16.7 µM]
C[C@H](CO)N1C[C@H](C)[C@H](CN(C)C(=O)Nc2ccccc2)Oc2ccc(NC(=O)Nc3ccc4c(c3)OCO4)cc2CC1=O	5	-2	-15	-23[16.7 µM]	9	-8[16.7 µM]
C=CCn1c(-c2csc(-c3ccccc3)n2)n[nH]c1=S	/	-2	/	/	77*	-6
COc1ccccc1NC(=O)N1CC(=O)N2[C@H](CO)[C@H](c3ccc(-c4cccc(C)c4)cc3)[C@@H]2C1	/	-26	3	/	/	/
COc1ccccc1NC(=O)Oc1ccc(C(C)=O)cc1	/	/	/	59*	/	-3
COC(=O)c1sc2nc(C)cc(C)c2c1N	-31	10	-15	18	-1	0
CCN(CC)S(=O)(=O)c1cc([N+](=O)[O-])ccc1NNC(=O)Nc1ccc(Cl)c(Cl)c1	89*	/	/	97*	-23	-1
Cc1ccc(-c2cc(C(=O)NCc3cnn(C)c3)c3cc(Br)ccc3n2)cc1	/	335*	/	/	-26	1
N=C(N)c1ccc(OCCCCCOc2ccc(C(=N)N)cc2)cc1	83*	2	6	/	-136	-6
CCCCC(=O)NNC(=S)NC(=O)CCC	/	-7	/	/	112*	-5
CC(=O)Oc1ccccc1Cn1c(C)c(C(=O)NCc2cccc(Cl)c2)sc1=O	21	-28	3	59*	21	/
COc1ccc(Nc2ncnc3sccc23)cc1OC	-16	6	-13	-2	-10	-4
CCOc1cccc2sc(N(CCN(C)C)C(=O)CCS(=O)(=O)c3ccccc3)nc12	14	3	/	14	/	-11
COc1ccccc1C(=O)Nc1ccc2c(c1)OC[C@H](C)N(CC1CC1)C[C@@H](C)[C@H](OC)CN(C)C2=O	/	5	7	/	8	7[16.7 µM]
O=C(NN1C(=O)c2ccccc2C1=O)C1CCCCC1	/	/	/	/	100*	7
CCN1/C(=C/c2ccc3cc(C)ccc3[n+]2CC)Sc2ccc3sccc3c21	/	/	/	/	-233	3
Cc1cc(S(=O)(=O)Nc2cc(C)c(O)c(C)c2)c(C)s1	/	/	/	6	42	196*
Cc1ccc(NC(=O)c2ccc(CN3CCc4ccccc4C3)cc2)cc1	/	/	/	93*	-14	-12
COC(=O)C1=C(CSCc2ccco2)NC(=O)NC1c1cc(C)ccc1C (stereo not drawn)	/	/	/	/	134*	2
Cc1ccc(S(=O)(=O)N(C)C[C@H]2Oc3ccc(NC(=O)Nc4ccc5c(c4)OCO5)cc3C(=O)N([C@@H](C)CO)C[C@H]2C)cc1	-2	-19	-5	0[16.7 µM]	-35	34[16.7 µM]
COc1ccc(/C=N\NC(=O)c2ccccc2OC)cc1COc1c(F)c(F)c(F)c(F)c1F	64*	-5	12	10	-15	9
Nc1cc(=O)[nH]c(SCCSc2ccc(F)cc2)n1	-25	5	1	66*	18	-9
SMILES	PAX8 inh HTS	GSIS activator	EWS-Fli inh	Env fusion inh	Statin myotox sup	miR-122 sensor
O=c1oc2ccccc2cc1-c1nc2c(s1)CCCC2	/	2	60*	/	-55	22
CCC(=O)Nc1ccc2c(c1)OC[C@H](C)N(C(=O)c1cnccn1)C[C@H](C)[C@H](OC)CN(C)C2=O	4	5	5	3[16.7 µM]	-6	/
COc1ccc2c3c(n(C)c2c1)[C@@H](CO)N(C(=O)Cc1ccccc1)CC31CCN(C(C)=O)CC1	/	-22	-5	/	/	/
Cc1nc2ccccc2c2oc(C(=O)N3CC(C)CC(C)C3)cc12 (stereo not drawn)	18	1	4	2	18	-7
COc1ccc(N2CCN(C(=O)C3CCC(Cn4c(=S)[nH]c5ccccc5c4=O)CC3)CC2)cc1 (stereo not drawn)	/	-42	/	74*	21	-2
COc1ccccc1CNC(=O)C[C@@H]1C[C@@H]2c3cc(NS(C)(=O)=O)ccc3O[C@@H]2[C@H](CO)O1	-16	0	1	-13[16.7 µM]	-3	-1[16.7 µM]
COCCNC(=O)CN(C(=O)CCC(=O)Nc1nccs1)c1ccccc1OC	/	14	/	/	109*	-1
C=C1C(=O)[C@]23C[C@H]1CCC2[C@]1(C)CCC[C@@](C)(C(=O)O)C1C[C@@H]3O (stereo partly drawn)	117*	16	40	9	37	-2
CC[C@]12C(=O)N(C)C[C@H]([C@@H]3C(=O)N(Cc4ccccc4)C(=O)[C@@H]31)N2C(=O)c1ccc(C(C)(C)C)cc1	10	-12	-16	58*	-3	0
C[C@H]1CN([C@@H](C)CO)C(=O)c2cccc(NC(=O)c3ccncc3)c2O[C@H]1CN(C)C(=O)Nc1cccc2ccccc12	30	16	11	22[16.7 µM]	-5	-4[16.7 µM]
O=C1c2ccccc2C2(c3ccccc3)N1CCN2C(=O)C(Cl)(Cl)Cl (stereo not drawn)	33	-57	-10	-15	?	11
COCC#Cc1ccc2c(c1)O[C@H](CN(C)CC1CCOCC1)[C@H](C)CN([C@H](C)CO)S2(=O)=O	/	5	-11	-8[16.7 µM]	9	2[16.7 µM]
C/C(=N/NS(=O)(=O)c1ccc(C(C)C)cc1)c1ccncc1	/	-17	/	3	0	/
O=C(O)[C@H]1[C@H](CO)[C@H]2Cn3c(ccc(-c4ccccc4)c3=O)[C@H]2N1Cc1ccccc1F	/	4	8	10[16.7 µM]	13	/
COc1cccc(NC(=O)N[C@H]2CC[C@@H](CC(=O)Nc3ccccc3)O[C@H]2CO)c1	16	-9	-1	19[16.7 µM]	-1	/
COc1cc(NC2c3ccccc3C(=O)N2Cc2ccccc2Cl)cc(OC)c1 (stereo not drawn)	4	2	-8	65*	-2	9

Bioassay records (PubChem)
